ssDAF12 agonist = S. stercoralis DAF-12 nuclear receptor activators, primary screen, cell-based, luminescence, HEK293, GRIP1 co-expression, lit1-tk-luc; 1% of 370,000 active; activation, % at 6.8 µM; HEK293 ssDAF-12/GRIP1 lit1-tk-luc reporter; % of 3 µM dafachronic acid response; Nuclear hormone receptor DAF-12 (Strongyloides stercoralis);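 active means activation above the mean over all tested compounds plus 3 SD, cut at about 0.9% in these data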;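 further: 0% = DMSO-only wells and 100% = 3 µM delta7-dafachronic acid wells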
DAX1 inh-1 = DAX1 (NR0B1) inhibitors on StAR promoter, primary screen, cell-based, luminescence, SF-1 (NR5A1), full-length DAX-1; HEK293T StAR-luciferase reporter, SF-1/DAX-1 repression relief; inhibition, % at 6.8 µM; 1.1% of 370,000 active; AID 652010, 2013;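 active means inhibition above the mean over all tested compounds plus 3 SD, cut at about 3.6% in these data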;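 further: 0% = DAX-1 cells with DMSO and 100% = cells lacking DAX-1 with DMSO; higher inhibition means more luminescence from relief of DAX-1 repression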
SMARCA2 act = SMARCA2 (BRM) function activators, primary screen, cell-based, luminescence, high throughput; MG213 cells, MMTV-luciferase reporter, dexamethasone, overnight; 1% of 370,000 active; activation, % at 9.1 µM; in the data active means activation above about 7.8%;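 further: 0% = vehicle wells and 100% = reference activator wells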
DAX1 inh-2 = DAX1 (NR0B1) inhibitors, primary screen, cell-based, HEK293, Gal4-DAX1, luciferase luminescence. Nuclear receptor subfamily 0 group B member 1 (Homo sapiens), P51843. HEK293 Gal4-DAX1 luciferase reporter. inhibition, % at 6.75 µM. 0.99% of 340,000 active. AID 504766, 2011;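 active means inhibition above the mean over all tested compounds plus 3 SD, cut at about 4.2% in these data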;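 further: 0% = DAX1-transfected cells with DMSO and 100% = empty-vector control cells with DMSO; inhibition shows as a rise in luminescence from relieved DAX1 repression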
Target sequence (P51843 207-470 limits assumed): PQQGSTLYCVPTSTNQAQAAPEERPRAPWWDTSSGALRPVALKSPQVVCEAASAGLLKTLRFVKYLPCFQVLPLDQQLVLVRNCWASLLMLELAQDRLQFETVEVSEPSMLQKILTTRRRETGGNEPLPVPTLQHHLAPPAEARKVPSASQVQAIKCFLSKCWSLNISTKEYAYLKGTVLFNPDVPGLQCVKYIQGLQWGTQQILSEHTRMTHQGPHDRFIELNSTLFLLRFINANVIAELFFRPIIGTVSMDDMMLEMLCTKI
hgDAF12 agonist = H. glycines DAF-12 receptor agonists, primary screen, cell-based, luminescence, HEK293, GAL4 fusion, UAS-luciferase; 1.8% of 370,000 active; activation, % at 6.8 µM; AID 687014, 2013; HEK293 GAL4-hgDAF12 UAS-luciferase reporter, agonist luminescence; normalized to butyrate control;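 active means activation above a cutoff set at the mean of all screened compounds plus 3 SD, cut at about 10% in these data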;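 further: 0% = DMSO wells and 100% = sodium butyrate wells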
hcDAF-12 act = H. contortus DAF-12 nuclear receptor activators, primary screen, cell-based, luminescence, HEK293, lit1-tk-luc reporter | HEK293 hcDAF-12 lit1-tk-luc reporter; 0% DMSO, 100% Δ7-dafachronic acid | activation, % at 6.8 µM | 1.4% of 370,000 active;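 active means activation above the mean of all tested compounds plus 3 SD, cut at about 5.5% in these data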;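 further: 100% = response to 3 µM Δ7-dafachronic acid high control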
hgDAF12 conf = H. glycines DAF-12 receptor agonists, confirmation, cell-based, luminescence, HEK293, GAL4-LBD fusion. shares compounds with hgDAF12 agonist. HEK293 GAL4-hgDAF12 luciferase reporter, agonist mode; percent of butyrate response. activation, % at 6.8 µM. 80% of 3,300 active. AID 743050, 2013;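 active means mean activation over triplicate wells above the hit cutoff derived from the earlier primary screen, cut at about 11% in these data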;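 further: 0% = DMSO low control and 100% = 2 mM sodium butyrate high control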
LXR ag 2 = LXR agonists, Gal4 luciferase reporter, confirmation, counter-screen for hgDAF-12 agonist project, cell-based, luminescence, HEK293, H. glycines campaign; shares compounds with hgDAF12 agonist; 24 h; activation, % at 6.8 µM; 3,300 tested, under 10 active; AID 743051, 2013;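 active means mean activation of the triplicate above a set limit carried over from the primary screen, none filed active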
Starred values were filed as active, the others as inactive; nt = no result shown. Shown are actives, neighbours in structure and some others; about 4.8% of the full set was active somewhere.

SMILES	ssDAF12 agonist	DAX1 inh-1	SMARCA2 act	DAX1 inh-2	hgDAF12 agonist	hcDAF-12 act	hgDAF12 conf	LXR ag 2
CC(C)c1ccc(C2c3[nH]c4ccccc4c3C[C@H]3C(=O)N(c4ccccc4C(=O)N4CCC[C@@H]4C(=O)O)C(=O)N23)cc1 (stereo partly specified)	1	-1	3	1	2	3	nt	nt
Cc1occc1C(=O)Nc1ccc2c(c1)CCC2	1	3.9*	-1	1	15*	3	15*	1
COc1ccc(CNC(=O)Cn2nc([N+](=O)[O-])cc2C)cc1	-1	0	0	-1	-2	-3	nt	nt
Cc1ccc(-c2nn(-c3ccccc3)cc2C=O)o1	0	4	2	1	13*	3	10	0
COc1ccc(N2CCN(C(=O)c3ccc4nc(N5CCCCC5)sc4c3)CC2)cc1	0	3	3	4	8	1	nt	nt
COc1ccc(-c2ccc(SCC(=O)NCC3CCCO3)nn2)cc1OC (stereo unspecified)	0	0	-1	0	1	1	nt	nt
CC1=N/C(=C\c2ccc([N+](=O)[O-])cc2)C(=O)N1c1ccc(C)c(Cl)c1	-2	0	-4	nt	1	0	nt	nt
COc1ccc(NCc2cc3cc(OC)ccc3[nH]c2=O)cc1	-1	0	3	0	0	1	nt	nt
CSc1ccccc1OCc1cc(C(=O)NC(C)Cc2cccc(C)n2)no1 (stereo unspecified)	-2	-2	5	-1	-2	-4	nt	nt
COc1ccc(/C=N\NC(=O)CCc2c(C)n[nH]c2C)c(OC)c1OC	0	0	0	0	5	3	nt	nt
CC(C)Oc1ccc(S(=O)(=O)N2CCCCCC2)c2ccccc12	-1	0	0	nt	-3	-4	nt	nt
Cc1ccc(S(=O)(=O)/N=C(/NNC(=O)c2cccc(Cl)c2)c2ccccc2)cc1	1	2	5	1	14*	5	21*	1
O=C(Nc1ccc(Br)cn1)c1ccc(Cl)s1	0	2	7	2	15*	5	14*	1
CCc1ccc(-c2cc(C(=O)N/N=C/c3c[nH]c4ccccc34)[nH]n2)cc1	1	-3	-1	0	18*	3	1	0
Cc1noc(C)c1-c1ccc(C(=O)Nc2ccc(C(C)C)cc2)c2occc12	-1	-2	-3	nt	-3	3	nt	nt
CC(C)(N[C@@H](Cc1ccccc1)C(=O)NCCc1c[nH]c2ccccc12)C(=O)NC1CCCCC1	-1	nt	nt	nt	2	-4	nt	nt
CN1C2CCCC1CC(NC(=O)c1nn(C)c3ccccc13)C2 (stereo unspecified)	-1	0	-5	nt	0	-2	nt	nt
C(=C\c1nc(-c2cccnc2)no1)/c1ccccc1	1.0*	2	4	1	13*	3	12*	0
Cc1cc(C)n(-c2nnc(NC34CC5CC(CC(C5)C3)C4)nn2)n1	1	3	3	1	13*	5	15*	1
CCCN1C(=O)c2cc(C(=O)NC3CCCCCC3)ccc2C1O (stereo unspecified)	0	3.8*	3	2	18*	3	14*	1
CNC(=O)CCn1nc(-c2ccccc2)c2ccccc2c1=O	-1	0	1	0	1	0	nt	nt
CC1(C)OC(=O)C(=CNC(=O)c2c(F)cccc2F)C(=O)O1	-1	0	2	0	0	-1	nt	nt
CCOC(=O)CN1C(=O)N(c2ccc(OC)cc2)[C@H]2CC3c4ccccc4C[C@]3(C)[C@@H](C(=O)N(C)C3CCCCC3)C[C@H]21 (stereo partly specified)	-2	-2	-6	nt	-5	-2	nt	nt
COc1ccc(C(=O)NC(=S)N2CCC(C)CC2)cc1Br	-1	1	-1	1	32*	0	-1	0
O=C(/C=C/c1ccccc1)N1CCC(c2ccccc2)C1 (stereo unspecified)	-1	3	5	1	13*	3	16*	1
SMILES	ssDAF12 agonist	DAX1 inh-1	SMARCA2 act	DAX1 inh-2	hgDAF12 agonist	hcDAF-12 act	hgDAF12 conf	LXR ag 2
C=CCn1c(SCC(N)=O)nc2scc(-c3ccc(C)o3)c2c1=O	0	3	6	2	20*	5.6*	17*	1
Nc1ccc(-c2nc3cc([N+](=O)[O-])ccc3o2)cc1	1	3	1	5.7*	24*	5.7*	20*	1
CC(C)(C)C(=O)O[C@@H]1CCC[C@@]2(C(=O)N(Cc3ccccc3)c3ccccc32)[C@H]1NC(=O)CCc1ccccc1	-1	0	-3	nt	-1	-3	nt	nt
Cn1ccs/c1=N\C(=O)Nc1cccc(Cl)c1	0	3	3	1	16*	2	11*	1
COC(=O)c1sccc1-c1ccc(C(=O)Nc2ccccc2)o1	0	2	5	3	13*	6	13*	1
Cc1ccc(OCc2cc(C(=O)N3CCN(C)C[C@@H]3c3ccccc3)no2)cc1C	0	3	4	1	5	4	nt	nt
COc1ccc(C2O[C@@H](C)[C@@H]3C(=O)N4CCc5c([nH]c6ccccc56)[C@@H]4C[C@@H]3N2C)cc1 (stereo partly specified)	0	1	-2	nt	0	1	nt	nt
CC(C)Oc1cccc(-c2csc(N3CCC(C(N)=O)CC3)n2)c1	0	nt	nt	nt	15*	3	9	1
COc1ccc2c3c([nH]c2c1)[C@]1(CCNC=O)Nc2ccccc2C1=NCC3	0	nt	nt	nt	2	5	nt	nt
Cc1ccc(C)c(S(=O)(=O)NCC(=O)N2CCCC2)c1	-1	1	4	-1	2	2	nt	nt
Brc1ccc(-c2csc(N3CCOCC3)n2)cc1	0	4.1*	-1	7.5*	19*	3	11*	1
O=C(NCCc1ccccc1)c1n[nH]c2ccccc12	0	3	2	1	15*	5.7*	13*	1
N/C(=N\OC(=O)COc1cc(Cl)c(Cl)cc1Cl)c1ccccn1	-1	3	4	nt	14*	1	12*	1
COCCC1CCCCN1C(=O)c1ccc2nc(Cc3ccccc3F)oc2c1 (stereo unspecified)	0	3.9*	7	1	14*	5.6*	12*	1

From PubChem
